Screens deposited in PubChem by National Center for Advancing Translational Sciences (NCATS).
Only some compounds are listed: those with a hit (about 19% of all), similar ones and a draw of the others.
Pf growth 48h: Primary qHTS for delayed death inhibitors of the malarial parasite plastid, 48 hour incubation; P. falciparum luciferase growth in erythrocytes, 48 h; Potency, µM (series often up to 28.7 µM), for the others: at the highest dose activity change, negative = inhibition, usual class: inhibitors; actives 5.9% (n = 310,000); AID 504832, 2011; further: potency means the concentration at half of the fitted maximal effect; on the % scale 0 is the no-effect control and ±100 the full control effect
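Here the parasites carry a stable luciferase gene and grow inside erythrocytes in Albumax-based RPMI medium with compound for one erythrocytic cycle. Activity is scored as loss of luminescent signal.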
Cycloheximide cs: Cycloheximide Counterscreen for Small Molecule Inhibitors of Shiga Toxin. max response, %. actives 12% (n = 300,000). cell reporter, cycloheximide protein synthesis inhibition counterscreen; in the data active means max response mostly above about 13%, no sharp cut-off; inactive means mostly below about 14%; further: read at 38.3 µM for the half of the compounds with a filed dose; 0% is about no effect
MARV entry inh: qHTS for inhibitors of binding or entry into cells for Marburg Virus; Marburg virus pseudotyped entry inhibition, cell reporter; Potency, µM (highest dose often 37.8 µM), for the others: at the top dose activity change, negative = inhibition, most hits filed as inhibitors; actives 1.8% (n = 300,000); calls by dose curve; tested in HEK293 cells; further: potency means the concentration at half of the fitted maximal effect; on the % scale 0 is the no-effect control and ±100 the full control effect
Pf growth 96h: Primary qHTS for delayed death inhibitors of the malarial parasite plastid, 96 hour incubation; P. falciparum luciferase reporter growth, 96 h; Potency, µM (series often up to 28.7 µM), inactives show at the highest dose activity change, negative = inhibition, hits mostly inhibitors; actives 6.9% (n = 320,000); AID 504834, 2011; further: potency means the concentration at half of the fitted maximal effect; on the % scale 0 is the no-effect control and ±100 the full control effect
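Two parasite generations (96 h, 37 C, 5% CO2) of compound exposure in infected erythrocytes (0.05% parasitemia, 2% hematocrit). Luciferase-reporter P. falciparum; decreased luminescence indicates inhibited growth, aimed at apicoplast-acting delayed death.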
LASV entry inh: qHTS for Inhibitors of binding or entry into cells for Lassa Virus | Lassa virus pseudotype entry inhibition, cell reporter | AID 540256, 2011 | Potency, µM (series often up to 37.9 µM), for the others: at the top dose activity change, negative = inhibition, actives largely listed as inhibitors | actives 1.2% (n = 300,000); calls by dose curve; tested in HEK293 cells; further: potency means the concentration at half of the fitted maximal effect; on the % scale 0 is the no-effect control and ±100 the full control effect; nearly all actives have a fitted effect of over 50% in size
Shiga inhibitor: A qHTS for Small Molecule Inhibitors of Shiga Toxin; Vero cells, Shiga toxin protein synthesis inhibition reporter; inhibition, % at 38.7 µM; actives 9.2% (n = 290,000); in the data active means inhibition mostly above about 28%, no sharp cut-off; inactive means mostly below about 43%; further: 0% is about no effect
Numbers without * were called inactive; ? = inconclusive; . = no result given; + = active, no number; [ ] = remark or other dose. Unless noted, the call rests on the fitted dose curve; in most records, active means well fitted inhibition curve with a large enough effect; inconclusive means small, poorly fitted or top-dose-only effect, or another doubt; inactive means no such curve, though single readings can be large or run the other way.

SMILES	Pf growth 48h	Cycloheximide cs	MARV entry inh	Pf growth 96h	LASV entry inh	Shiga inhibitor
Cc1ccccc1NC(=O)COc1ccc(Br)cc1C	9%	41*	8%	?	8%	54*
NC(=O)c1cn(C2OC(CO)C(O)C2O)c2ncnc(N)c12 (stereo unspecified)	0.1µM*	-5	0.073µM*	0.12µM*	0.29µM*	-17
Brc1ccc(-c2noc(COc3ccc4ccccc4c3)n2)o1	.	9	.	?	.	10
CCN(CC)CCCC(C)Nc1cc(/C=C/c2ccccc2Cl)nc2cc(Cl)ccc12 (stereo unspecified)	0.48µM*	.	.	0.6µM*	.	.
CCOC(=O)c1ccccc1NC1c2ccccc2C(=O)N1c1cc(C)ccn1 (stereo unspecified)	.	-7	.	?	.	-18
CCOc1ccc(S(=O)(=O)NCCC(=O)N2CCCN(C)CC2)cc1	10%	7	.	1%	.	-7
CCOC(=O)c1sc(NC(=O)C(C)(C)C)cc1C	36%	28*	.	20%	.	+
CCOc1ccc(/C=N/NC(=O)CC(=O)NCc2ccccc2)cc1	7%	-2	0%[46.1 µM]	-15%	?	-14
CN1CC(=O)Nc2ccccc2C1=O	32%	-5	.	-6%	.	-12
Cc1nc(-c2cccc(S(=O)(=O)N3CCOCC3)c2)cs1	13µM*	-2	20%	72%	10%	2
Cc1cc(NS(=O)(=O)c2ccc(NC(=O)COc3cc(C)c(Cl)c(C)c3)cc2)no1	?	.	.	0%	.	.
CC(C)C[C@H](NC(=O)CNC(=O)[C@@H]1CCCN1C(=O)[C@H](CCCNC(=N)N)NC(=O)[C@H](CC(=O)O)NC(=O)[C@@H](NC(=O)[C@H](CC(N)=O)NC(=O)[C@@H](NC(=O)[C@H](CC(=O)O)NC(=O)CNC(=O)[C@@H](NC(=O)[C@@H](NC(=O)[C@H](C)NC(=O)[C@@H](N)CCC(N)=O)[C@@H](C)O)C(C)C)C(C)C)[C@@H](C)O)C(=O)N[C@@H](CC(C)C)C(=O)N[C@@H](CC(=O)O)C(=O)N[C@@H](CC(C)C)C(=O)N[C@@H](CCCCN)C(=O)O	.	-3	.	.	.	8
O=C(OCCN(CCOC(=O)c1ccncc1)S(=O)(=O)c1cccs1)c1ccncc1	.	10	?	6%	-1%	-14
CCCCC1(CC(=O)OCC)C(=O)N(c2ccccc2)N(c2ccccc2)C1=O	?	-2	-18%	15µM*	?	-4
CSC1=NSC2=NC(=O)/C(=C\c3coc4ccccc4c3=O)C(=N)N12	-10%	-2	?	-3%	0%	-7
CC1(C)CC(=O)C2=C(C1)N(c1ccc(F)cc1)C(=O)C2(O)C(F)(F)F (stereo unspecified)	5%	5	6%	14%	5%	-2
CC1=C(C(=O)OC(C)C)C(c2cccc([N+](=O)[O-])c2)C(C(=O)OC2CN(C(c3ccccc3)c3ccccc3)C2)=C(N)N1 (stereo unspecified)	7.6µM*	.	.	-3%	.	.
CCc1ccc(-c2cc(C)no2)cc1S(=O)(=O)N1CCC(C)CC1	-29%	1	.	?	.	-6
O=C(Nc1ccc(Cl)cc1)c1cccc(S(=O)(=O)Nc2ccccn2)c1	12%	4	-12%	13µM*	?	2
O=C(Cn1c(=O)[nH]c2ccccc2c1=O)Nc1cccnc1	14%	-1	.	36%	.	-7
Cc1cc(=O)oc(C)c1C(=O)NNC(=O)C1(C)CC1Br (stereo unspecified)	41%	-1	12%	32%	-2%	-4
COc1ccc(/C=N/NC(=O)c2ccncc2)cc1OC	9%	1	6%	9%	-14%	-10
COc1cccc(-c2nc3ccccc3s2)c1O	165%	27*	?	9%	?	64
CCN(CC)C(=O)CN(c1cccc(C(F)(F)F)c1)S(C)(=O)=O	1%	-5	11%	.	21%	-13
Cc1cc(C)nc(N2Cc3ccccc3C2=N)n1	15µM*	19	.	?	.	35
SMILES	Pf growth 48h	Cycloheximide cs	MARV entry inh	Pf growth 96h	LASV entry inh	Shiga inhibitor
COCCNC(=O)c1ccc2c3n(nc2c1)-c1ccc(C)cc1CO3	56%	59*	.	37%	.	134*
NC(=O)C1CC(=O)N(Cc2ccc3c(c2)OCO3)C(=Nc2ccccc2)S1 (stereo unspecified)	-20%	-5	12%	15µM*	0%	-16
COc1ccc(NC(=O)CN(c2ccc(OC)cc2)S(=O)(=O)c2c(C)nn(C)c2C)cc1	?	-7	.	-4%	.	1
COc1ccc2[nH]c3c(c2c1)CCN=C3C	9.3µM*	.	.	?	.	.
CCN/N=C(\Cc1nc2ccccc2[nH]1)c1ccccc1	10µM*	20*	-30%[46.1 µM]	?	.	58
Cc1nc2ccccn2c(=O)c1NC(=O)c1cccc(F)c1	.	.	.	.	-6%[46.1 µM]	.
Cc1ccc(C(C)C)c(OCC(=O)OCC(=O)c2c(N)n(C)c(=O)n(C)c2=O)c1	14%	.	.	36%	.	.
COC(=O)C1=C(c2ccc(OC(F)(F)F)cc2)C[C@@H]2CC[C@H]1N2C(=O)NC(C)C	?	.	.	-25%	.	.
O=C(c1ccc(Cl)cc1)C1CCCN(Cc2ccc(Oc3ncccn3)cc2)C1 (stereo unspecified)	-12%	10	.	?	.	-16
O=C(COC(=O)CSc1ccc([N+](=O)[O-])cc1)NCc1cccs1	7%	.	-1%	20%	3%[46.1 µM]	.
Cc1cc(C)c2cc(CN(Cc3nnnn3C3CCCCC3)CC3CCCO3)c(=O)[nH]c2c1 (stereo unspecified)	13µM*	-8	?	4%[5.75 µM]	-19%	-8
COc1cc(/C=C/C(=O)N(C)CC(=O)Nc2ccccc2Br)cc2c1OCCO2	8.3µM*	.	.	?	.	.
Cc1oc2c(c1C(=O)N1CCC(C)CC1)C(=O)c1ccccc1C2=O	0.23µM*	1	?	0.093µM*	-26%	16
O=[N+]([O-])c1ccc(C(O)CSC(=S)N2CCCCC2)cc1 (stereo unspecified)	135%	46*	?	172%	-11%[46.1 µM]	83*
Cc1ccc(C(=O)COc2ccc3ccc(=O)oc3c2)cc1	6%	-4	-1%[46.1 µM]	11%	-2%	-4
COC(=O)c1ccc2c(=O)n3nc(Nc4ccc(F)cc4F)sc3nc2c1	.	.	.	.	3%[46.1 µM]	.
COCCCNC(=O)c1ccc(-n2nc(C(F)(F)F)cc2-c2cccs2)cc1	12µM*	5	0%	.	-8%	-16
Cn1/c(=N\NC(=O)C2CCCCC2)sc2ccccc21	47%	37*	?	43%	?	56*
Cc1ccc(S(=O)(=O)N2CCC[C@H]2C(=O)OC(C)C(=O)Nc2ncc(Cl)cc2Cl)cc1 (stereo partly specified)	3%	-2	-10%	33%	-13%	-8
CC(O)(c1cccs1)C(C(=O)O)c1ccccc1 (stereo unspecified)	.	.	-10%	.	-3%[46.1 µM]	.
CC(NC(=O)C12CC3CC(CC(C3)C1)C2)c1ccc2c(c1)OCCO2 (stereo unspecified)	.	-4	?	?	-3%	23
CC(C)c1ccc(/C=C/C(=O)NC2CCCCC2)cc1	?	13	1%	?	?	14
COC(=O)CN1C(=O)C(O)(CC(=O)c2ccc(C)cc2)c2cc(Br)ccc21 (stereo unspecified)	-9%	-1	3%	?	.	18
